# In the library only some 4.6% were active in any assay of this set; here they are far more common.
# AHR activator: AHR activators, primary screen, cell-based, luminescence, luciferase reporter, human. AHR-responsive luciferase reporter cells. activation, % at 5 µM. AID 2796, 2010. 2.5% of 320,000 active; in the data active = activation above about 47%;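 also: 0% = vehicle wells and 100% = reference agonist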
# Target sequence (P35869 whole entry, looked up): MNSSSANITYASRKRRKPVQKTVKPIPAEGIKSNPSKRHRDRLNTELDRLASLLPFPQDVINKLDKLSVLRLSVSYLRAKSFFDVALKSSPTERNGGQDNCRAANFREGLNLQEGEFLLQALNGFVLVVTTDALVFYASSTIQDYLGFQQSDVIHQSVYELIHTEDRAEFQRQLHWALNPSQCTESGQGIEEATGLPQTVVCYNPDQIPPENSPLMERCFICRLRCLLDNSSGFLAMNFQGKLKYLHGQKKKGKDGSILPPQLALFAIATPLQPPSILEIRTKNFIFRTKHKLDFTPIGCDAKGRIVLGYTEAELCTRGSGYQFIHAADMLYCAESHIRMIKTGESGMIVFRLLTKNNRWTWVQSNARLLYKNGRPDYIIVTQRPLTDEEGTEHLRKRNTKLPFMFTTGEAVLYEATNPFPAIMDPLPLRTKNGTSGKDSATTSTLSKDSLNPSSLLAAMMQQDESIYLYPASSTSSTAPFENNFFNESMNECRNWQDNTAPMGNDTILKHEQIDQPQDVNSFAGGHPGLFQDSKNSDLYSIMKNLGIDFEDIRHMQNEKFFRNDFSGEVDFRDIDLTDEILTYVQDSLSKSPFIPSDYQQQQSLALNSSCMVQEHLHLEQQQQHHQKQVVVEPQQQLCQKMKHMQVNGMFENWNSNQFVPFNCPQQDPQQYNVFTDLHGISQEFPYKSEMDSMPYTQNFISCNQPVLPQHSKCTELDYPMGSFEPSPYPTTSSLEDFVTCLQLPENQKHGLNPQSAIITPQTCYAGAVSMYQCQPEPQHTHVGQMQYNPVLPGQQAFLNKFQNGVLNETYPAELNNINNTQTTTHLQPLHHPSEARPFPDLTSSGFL
# HSF1 inh: HSF1 inhibitors in luciferase reporter cells, primary screen, cell-based, NIH3T3, luminescence; NIH3T3-HGL HSE-luciferase, MG132-induced, luminescence 8 h; stronger effect = lower value; activity change, negative = inhibition, % at 7.5 µM (by protocol); 0.77% of 300,000 active;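 active = more than half of replicate wells show activity change below -50%, luminescence cut by over half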;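 also: luciferase reports HSF-1 transcriptional activity via heat shock element; 0% = median of DMSO wells and -100% = zero luminescence signal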
# HSF1 activator: HSF-1 activators, primary screen, NIH3T3-HGL cells, MG132 stress, luminescence, single point; NIH3T3-HGL HSF-1 luciferase reporter, 8 h; 100% = twice DMSO control signal; activation, % at 9 µM; 1.7% of 300,000 active;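 active = mean replicate activation of at least 50% with a set share of replicates each reaching 50%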;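 also: 0% = median of the neutral control wells and 100% = twice that signal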
# GAA850 FXN act: FXN promoter activators, primary screen, cell-based, luciferase luminescence, HEK293 lucGAA850. HEK293 lucGAA850 FXN promoter luciferase reporter, 24 h; percent of 10 µM SAHA response. activation, % at 6 µM. 0.56% of 360,000 active;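 active = activation above the average of all compounds screened plus 3 SD, cutoff fixed separately per campaign, cut at about 7.5% in these data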;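 also: 0% = DMSO wells and 100% = 10 µM SAHA wells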
# * marks the source's active call; other numbers are inactive results; / = not tested or not shown.
SMILES,AHR activator,HSF1 inh,HSF1 activator,GAA850 FXN act
COc1cc2c(C(=O)N3CCN(C)CC3)c(C)oc2cc1Br,2,-3,-9,0
CCOc1ccc(NC(=S)N(Cc2ccc(N(C)C)cc2)Cc2ccco2)cc1,3,15,21,-1
Cc1ccc(Cc2cnc(NC(=O)c3cccs3)s2)cc1,26,34,65*,5
COc1cccc2c1oc1c(SCc3nc4ccccc4[nH]3)nc(C)nc12,59*,/,/,4
COC(=O)/C=C/C(=O)Nc1cccc(C(F)(F)F)c1,12,51,93*,-11
Cc1ccc(-n2c(SCC(=O)NCC3CCCO3)nc3n[nH]c(C)c3c2=N)cc1Cl (centres undefined),59*,-1,11,-3
Cc1ccc(/C=N/Nc2nc(C(C)(C)C)cs2)o1,50*,-1,5,3
COc1ccc(Cl)cc1NC(=S)NCCc1ccc(F)cc1,/,5,6,1
O=C(NNc1ccccc1[N+](=O)[O-])Nc1ccccc1,9,-5,-1,-1
O=C(OCCOc1ccccc1)c1n[nH]c2ccccc12,5,34,67*,4
COC(=O)c1c(NC(=O)c2ccc([N+](=O)[O-])o2)sc2c1CCN(C(C)C)C2,4,110,169*,-3
Nc1ccc(N=Nc2ccccc2)c2ccccc12,55*,8,11,3
Cc1cc(N2CCOCC2)ccc1/C=C\[N+](=O)[O-],5,75,80*,2
O=C(Nc1nc2ccccc2s1)c1cnccn1,32,7,22,1
O=C(COc1ccc(Br)cc1)N(Cc1ccccc1)c1ccccn1,1,3,31,-1
COc1ccc(-n2c(=O)c3c4c(sc3n(CC(N)=O)c2=O)CCCCC4)cc1,2,11,52*,0
CC1=C(C(=O)N2CCOCC2)C(c2c(C)cc(C)cc2C)NC(=S)N1 (centres undefined),-2,64,95*,2
COc1cccc(C(=O)O/N=C(\N)c2ccccn2)c1OC,27,-31,-31,2
COc1ccc2ccccc2c1/C=N\NC(=O)c1ccc(C)s1,/,/,/,0
CC(=O)Nc1ccc(NC2=C(Cl)C(=O)c3ccccc3C2=O)cc1,/,15,24,/
CC(=O)Nc1nc2c(F)cccc2s1,46,0,-5,0
CN1C/C(=C\c2ccc(N3CCOCC3)cc2)C(=O)/C(=C/c2ccc(N3CCOCC3)cc2)C1,2,67,133*,7
COc1ccc(Br)cc1C(=O)Nc1cccc2ncccc12,27,21,48,2
CCc1cc2c(=O)c(-c3nc(C)cs3)coc2cc1O,60*,21,25,4
CCSc1nnc2c(n1)[nH]c1c(C)cccc12,53*,17,20,4
SMILES,AHR activator,HSF1 inh,HSF1 activator,GAA850 FXN act
Nc1c(C(=O)N2CCOCC2)sc2nc3c(cc12)CCC3,33,-4,10,1
COc1ccc(NC(=O)[C@@H]2[C@@H]3C(=O)N(C4CCCCC4)C(=O)[C@@H]3C3c4ccccc4C=CN32)cc1 (some centres undefined),90*,4,28,-1
CCOc1ccccc1NC(=O)c1cccc2c1C(=O)N(CCOC)C2,69*,8,39,1
Cc1cc(=O)[nH]c(N/N=C/c2c[nH]c3ccccc23)n1,20,7,36,2
Nc1nc(N2CCN(C(=O)c3ccco3)CC2)nc2ccccc12,29,14,-3,6
CC(C)CNC(=S)NNC(=O)c1csc2c1CCC(C)C2 (centres undefined),4,49,46,0
COCCNc1c([N+](=O)[O-])c(=O)n(-c2ccccc2)c2ccccc12,0,21,69*,1
O=C(/C=C/c1ccc(Cl)c([N+](=O)[O-])c1)Nc1ccc(NC(=O)c2ccco2)cc1,/,-2,-3,4
FC(F)Oc1ccc(N=C2SCC3CCCCN23)cc1 (centres undefined),-4,20,39,4
COc1ccc(CNC2CCSc3ccccc32)cc1OC (centres undefined),9,27,63*,0
O=C(Nc1ccc(Br)cc1)c1cc2ccccn2n1,57*,35,71*,2
O=C(NN=Cc1ccc(Cl)cc1Cl)c1ccccc1,/,/,/,2
CC(SCc1ccccc1)C(=O)N/N=C/c1ccc(OCC(=O)NCc2ccco2)cc1 (centres undefined),11,-11,1,-2
CCC(=O)CCC(=O)c1ccc2ccccc2c1,-4,-58*,-70,3
COc1cccc2sc(NNC(=O)COc3ccccc3)nc12,51*,0,-4,0
CC(C)c1ccc(-n2cnn(-c3ncccc3[N+](=O)[O-])c2=O)cc1,51*,26,54*,1
Nc1nnc(SCc2c(F)cccc2Cl)s1,-4,45,77*,1
O=C(CSc1nnc2c(Cl)cc(C(F)(F)F)cn12)N(Cc1ccccc1)Cc1ccccc1,0,57,105*,0
CC(=O)NCCC(=O)Nc1nc(-c2c[nH]c3ccccc23)cs1,/,-1,4,-2
Cn1c(=O)oc2cc(S(=O)(=O)NCCC(=O)NC3CCCc4ccccc43)ccc21 (centres undefined),-1,-1,3,-2
CCOC(=O)Nc1cc(OC)c(OC)cc1Cc1nccc2cc(OC)c(OC)cc12,0,3,7,4
O=C(CCCC(=O)N(c1ccc2c(c1)OCCO2)C(C(=O)NC1CCCCC1)c1ccc(Cl)cc1)Nc1ccccn1 (centres undefined),2,-66*,-70,-1
Cc1cccc(OCC(=O)N/N=C\c2cn(C)c3ccccc23)c1,72*,4,3,-1
COc1cccc(NC(=O)c2cc([N+](=O)[O-])ccc2NCc2cccnc2)c1,66*,0,5,0
Cc1ccc(C(=O)NCC(=O)Nc2ccc(F)c(F)c2F)cc1,8,9,-3,0
SMILES,AHR activator,HSF1 inh,HSF1 activator,GAA850 FXN act
CCc1cc(=O)oc2cc(C)cc(OCC(=O)NCc3ccncc3)c12,75*,-3,1,0
O=[N+]([O-])c1cccc(-c2ccc(/C=N/NC(=S)Nc3cccc(F)c3)o2)c1,49*,3,14,2
O=C(N/N=C/c1ccccn1)c1sc2ccccc2c1Cl,9,-11,-21,13*
CCOc1ccc(Br)cc1CNCCN1CCOCC1,1,-6,11,3
CC(C)CC(=O)NC(=S)Nc1nc(-c2ccccc2)cs1,67*,-7,-7,4
CC[n+]1c(/C=C/Nc2ccccc2)oc2ccc(OC)cc21,17,4,3,0
O=c1[nH]c2ccc(NCc3ccc(OCc4ccccc4Cl)cc3)cc2[nH]1,/,17,35,2
N=C1C(c2nc3ccccc3s2)=C(O)CN1C1CCCCC1,17,26,54*,1
